A selection: hits, their analogues and other compounds. The true share with any hit is near 6.7%.
T cruzi growth-1 = blocks T. cruzi growth in NIH3T3 culture. T. cruzi beta-gal in NIH3T3, GalScreen luminescence, 90 h. inhibition, % at 8.34 µM. 77,000 compounds, 5.9% hits;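 active means mean inhibition above about 93%, with at least 55% of replicates each passing it, limit read from the data, passing the limit was not always enough; inconclusive means only one of those two conditions holds; inactive means neither condition holds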
Pf Dd2 growth = blocks growth of Plasmodium falciparum Dd2 parasites. P. falciparum Dd2 growth, SYBR Green, 72 h; active compounds read low. activity change, % at 10 µM. 94,000 compounds, 2.3% hits. AID 1159554; in the data active means activity change below about -80%; inconclusive means no clear call, values can overlap the other calls
C diff HTS = blocks growth of Clostridium difficile; growth activity, negative = inhibition, % at 16 µg/mL (by protocol); AID 1259249; 86,000 compounds, 0.25% hits; Clostridium difficile clinical isolate growth, OD600, 24 h; active compounds read low;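 active means mean growth activity at or below -80% and every replicate also at or below -80%; inconclusive means mean at or below -80% but some replicate above -80%; inactive means mean growth activity above -80%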;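 further: 0% = DMSO wells and -100% = levofloxacin 16 µg/mL wells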
T cruzi growth-2 = blocks T. cruzi growth in NIH3T3 host cells. shares compounds with T cruzi growth-1. T. cruzi beta-gal in NIH3T3, GalScreen luminescence, 90 h. inhibition, % at 8.35 µM. 5,600 compounds, 72% hits. AID 651739;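 active means mean replicate inhibition above about 95% and at least 55% of replicates individually reaching it, limit read from the data; inconclusive means only one of the two criteria is met; inactive means neither criterion is met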
T cruzi growth-3 = blocks T. cruzi growth in NIH3T3 host cells; shares compounds with T cruzi growth-1; T. cruzi beta-gal in NIH3T3, GalScreen luminescence, 90 h; inhibition, % at 2.09 µM; 5,600 compounds, 21% hits;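 active means mean inhibition above about 95%, with at least 55% of replicates also reaching it, limit read from the data; inconclusive means meets just one of the two conditions; inactive means meets neither condition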;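 further: plate controls were neutral control median for no effect and positive control median for full effect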
3T3 cytotox = cytotoxicity in mouse NIH/3T3 fibroblasts; shares compounds with T cruzi growth-1; NIH/3T3 viability, CellTiter-Glo ATP luminescence, 90 h; cytotoxicity (signal decrease), % at 8.35 µM; 5,600 compounds, 14% hits; AID 651742;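 active means mean signal decrease across replicates above about 35% based on untreated-well scatter, with enough replicates individually passing, limit read from the data; inconclusive means no rule stated though some were filed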;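 further: 0% = median of neutral control wells and 100% = median of positive control wells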
NIH3T3 tox 2 = kills mouse NIH/3T3 fibroblasts | shares compounds with T cruzi growth-1 | NIH/3T3 viability, CellTiter-Glo ATP luminescence, 90 h | inhibition, % at 24.9 µM | 5,600 compounds, 56% hits | AID 651744;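 active means mean loss of cell viability signal at or above a set limit, and enough replicates individually reaching it; inconclusive means meets only the mean limit or only the replicate share; inactive means meets neither condition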;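 further: 0% = median of neutral control wells and 100% = median of positive control wells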
* marks the source's active call; other numbers are inactive results; u = inconclusive; x = no result shown.

SMILES	T cruzi growth-1	Pf Dd2 growth	C diff HTS	T cruzi growth-2	T cruzi growth-3	3T3 cytotox	NIH3T3 tox 2
C[C@H]1CN([C@@H](C)CO)C(=O)c2cc(NC(=O)NC3CCCCC3)ccc2O[C@@H]1CN(C)Cc1ccc(-c2ccccc2)cc1	-75	-1	8	x	x	x	x
O=C(C[C@@H]1CC[C@@H]2[C@H](COC[C@H](O)CN2C(=O)Nc2cccc(Cl)c2)O1)N1CCCCC1	82	12	26	x	x	x	x
C[C@@H]1CN([C@H](C)CO)C(=O)c2ccccc2-c2ccccc2CO[C@@H]1CN(C)Cc1ccc(O)cc1	-52	-44	x	x	x	x	x
C[C@@H]1CN([C@@H](C)CO)C(=O)CCCn2cc(nn2)CO[C@@H]1CN(C)C(=O)Nc1cccc(C(F)(F)F)c1	152*	1	-5	-26	6	12	-3
C/C=C/c1ccc2c(c1)O[C@H](CN(C)CC1CC1)[C@H](C)CN([C@H](C)CO)S2(=O)=O	79	-20	3	x	x	x	x
Cc1cc(C(=O)Nc2cccc3c2O[C@H](CN(C)Cc2ccc(Oc4ccccc4)cc2)[C@@H](C)CN([C@@H](C)CO)C3=O)n(C)n1	47	-8	8	x	x	x	x
CCC(=O)N1CC[C@@H]2[C@H]1c1cc(-c3ccc(OC)cc3)ccc1N(C)[C@H]2CO	94	-7	7	x	x	x	x
O=C(CCN1CCCCC1)NCC[C@@H]1CC[C@H](NS(=O)(=O)c2cccc(F)c2)[C@@H](CO)O1	-92	14	0	x	x	x	x
O=C(C[C@@H]1C[C@@H]2c3cc(NC(=O)C4CCOCC4)ccc3O[C@@H]2[C@@H](CO)O1)NCc1ccc(Oc2ccccc2)cc1	31	-30	x	x	x	x	x
C[C@@H]1CCCCO[C@H](CN(C)C(=O)C2CCCCC2)[C@@H](C)CN([C@@H](C)CO)C(=O)c2cc(NC(=O)Nc3cccc4ccccc34)ccc2O1	u	-92*	-3	103*	102*	-19	-3
C[C@H](CO)N1C[C@H](C)[C@@H](CN(C)Cc2ccccc2)OCCCC[C@H](C)Oc2ccc(NC(=O)Nc3ccc(C(F)(F)F)cc3)cc2C1=O	82	-39	20	x	x	x	x
C[C@H](CO)N1C[C@H](C)[C@H](CN(C)C(=O)c2ccc3c(c2)OCO3)Oc2cc(/C=C/c3ccccc3)ccc2S1(=O)=O	106*	-83*	1	104*	92	19	27*
CC(C)NC(=O)Nc1ccc2c(c1)CC(=O)N([C@H](C)CO)C[C@@H](C)[C@@H](CN(C)S(=O)(=O)c1ccccc1)O2	-10	-3	3	x	x	x	x
CC(C)C#Cc1ccc([C@H]2[C@@H](C#N)N(C(=O)c3cccc(F)c3)[C@@H]2CO)cc1	98*	-35	0	99*	108*	4	38
O=C(c1ccccc1)N1CC[C@@H]2[C@H]1c1cc(C#Cc3ccccc3F)ccc1N[C@@H]2CO	104*	-15	72	112*	40	-22	8
C[C@@H]1CN([C@@H](C)CO)S(=O)(=O)c2ccc(C#Cc3cccc(F)c3)cc2O[C@@H]1CN(C)S(=O)(=O)c1ccccc1F	106*	-57	12	102*	111*	34*	28
C[C@H](CO)N1C[C@H](C)[C@@H](CN(C)C(=O)Nc2ccc3c(c2)OCO3)OCCCC[C@H](C)Oc2ccc(NS(=O)(=O)c3cccs3)cc2C1=O	53	-33	2	x	x	x	x
COc1ccc2c3c([nH]c2c1)[C@H](CO)N(C(=O)C1CC1)CC31CCN(Cc2nccs2)CC1	x	-51	-4	x	x	x	x
C[C@@H]1CN([C@H](C)CO)C(=O)c2cccc(NC(=O)CCCCCC(=O)Nc3ccccc3N)c2O[C@@H]1CN(C)S(=O)(=O)c1ccc(F)cc1	x	-80	-1	x	x	x	x
C[C@@H]1CN([C@H](C)CO)C(=O)c2c(c3ccccc3n2C)-c2ccccc2CO[C@@H]1CN(C)Cc1cccnc1	111*	u	-1	109*	53	1	51*
C[C@@H]1CN([C@@H](C)CO)C(=O)c2cc(NS(=O)(=O)c3ccc(F)cc3)ccc2O[C@H]1CN(C)Cc1ccc(Cl)c(Cl)c1	u	7	16	105*	53	30	104*
C[C@H](CO)N1C[C@H](C)[C@@H](CN(C)S(=O)(=O)c2cccc(C#N)c2)OCc2ccccc2-c2c(n(C)c3ccccc23)C1=O	63	5	0	x	x	x	x
O=S(=O)(c1cccs1)N1CCCCN2[C@@H](CO)[C@@H](c3ccc(/C=C/c4ccccc4)cc3)[C@@H]2C1	74	-29	55	x	x	x	x
CC(C)CC#Cc1ccc2c(c1)O[C@H](CN(C)C(=O)NC(C)C)[C@@H](C)CN([C@@H](C)CO)S2(=O)=O	70	-33	x	x	x	x	x
CS(=O)(=O)N1[C@H](C#N)[C@H](c2ccc(C#Cc3cccc(F)c3)cc2)[C@H]1CO	u	-30	-7	u	83	0	32*
SMILES	T cruzi growth-1	Pf Dd2 growth	C diff HTS	T cruzi growth-2	T cruzi growth-3	3T3 cytotox	NIH3T3 tox 2
COc1ccccc1NC(=O)N1CCCCN2[C@H](CO)[C@@H](c3ccc(C#Cc4ccccc4)cc3)[C@@H]2C1	49	-24	1	x	x	x	x
CCCN(C)C[C@@H]1OCCCC[C@H](C)Oc2ccc(NC(=O)Nc3ccc(C(F)(F)F)cc3)cc2C(=O)N([C@H](C)CO)C[C@@H]1C	61	-77	-28	x	x	x	x
COCC(=O)N1CC[C@@H]2[C@@H](CO)N(C)c3ccc(-c4ccc(F)cc4)cc3[C@@H]21	86	28	-4	x	x	x	x
CCc1cnc(N2[C@H](CO)[C@@H](c3ccc(-c4cccc(F)c4)cc3)[C@@H]2C#N)s1	85	3	18	x	x	x	x
CC=Cc1ccc2n(c1=O)C[C@H]1[C@H](CO)[C@@H](C(=O)NCc3ccccn3)[C@@H]2N1CCC (mixture of isomers)	108*	-1	-7	110*	21	-5	5
C[C@H](CO)N1C[C@H](C)[C@@H](CN(C)Cc2ccccc2)Oc2cc(C#CC(C)(C)O)ccc2S1(=O)=O	89	-12	-5	x	x	x	x
CCS(=O)(=O)Nc1ccc2c(c1)C(=O)N(C)[C@@H]1CC[C@H](CC(=O)NCc3ccccc3F)O[C@@H]1CO2	-2	x	-1	x	x	x	x
COc1ccccc1C#Cc1ccc([C@@H]2[C@@H](CO)N3CCCCN(C(=O)C4CCC4)C[C@@H]23)cc1	82	-21	14	x	x	x	x
COc1cccc(-c2ccc3c(c2)O[C@H](CN(C)C(=O)C2CC2)[C@H](C)CN([C@@H](C)CO)S3(=O)=O)c1	102*	10	x	82	43	18	68*
CN1c2ccc(C#Cc3cccnc3)cc2[C@@H]2[C@@H](CCN2C(=O)C2CCCC2)[C@@H]1CO	x	-74	13	x	x	x	x
CN(C)C(=O)[C@@H]1[C@@H](CO)[C@@H]2Cn3c(ccc(-c4ccccc4F)c3=O)[C@H]1N2C(=O)c1cccnc1	-7	11	-3	x	x	x	x

Source: PubChem BioAssay
